From PubChem BioAssay (NCATS) come the findings set out here.

SMILES strings stand for the structures. Results filed as inconclusive are left out. Active and inactive are the calls of the source. Calls follow the shape of the dose curve; as a rule, active = well fitted inhibition curve with a large enough effect; inconclusive = small, poorly fitted or top-dose-only effect; inactive = flat fitted curve, though single readings scatter.
Potency is read from the fitted curve at half-maximal effect.

The first test concerns Dd2. In words: qHTS profiling for inhibitors of Plasmodium falciparum proliferation (AID 504749). Also: nearly all actives have a fitted effect of over 60% in size.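 As to activity, negative = inhibition: 0% = DMSO vehicle and full inhibition = artemisinin control.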 Conditions: P. falciparum in erythrocytes, SYBR Green DNA, 72 h; series mostly up to 28.7 µM; activity, negative = inhibition: at the top concentration. The gist of the method: (§1)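 Quantitative HTS: compounds pinned into medium, infected erythrocytes added (0.3% parasitemia, 2.5% hematocrit), 72 h culture at 37 C under 5% CO2. Saponin/Triton lysis with SYBR Green I, overnight RT, then fluorescence read.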
As for `COC(=O)C[C@](O)(CCCC(C)(C)O)C(=O)O[C@@H]1C(OC)=C[C@]23CCCN2CCc2cc4c(cc2[C@H]13)OCO4`, the Potency was 12.6 nM (active).

Turning to `CC=CC1=C(C(=O)O)N2C(=O)[C@H](NC(=O)[C@H](N)c3ccc(O)cc3)[C@@H]2SC1`, the “activity, negative = inhibition” value is 4.32% (inactive).

For the compound `C[C@H]1C[C@@H]2[C@@H]([C@@H](O)C[C@@]3(C)[C@H]2CC[C@]3(O)C(=O)CO)[C@@]2(C)C=CC(=O)C=C12`, the “activity, negative = inhibition” value is -16.8% [at 12.8 µM] (inactive).

As to `O=c1[nH]c(=O)n(C2CCCO2)cc1F` (centres undefined), the “activity, negative = inhibition” value was 2.81% (inactive).

Turning to `CC1(C)O[C@@H]2C[C@@H]3[C@H]4C[C@@H](F)C5=CC(=O)C=C[C@]5(C)[C@@]4(F)[C@@H](O)C[C@]3(C)[C@]2(C(=O)CO)O1`, the “activity, negative = inhibition” value is -23% (inactive).

In the case of `Nc1ccn([C@@H]2CS[C@H](CO)O2)c(=O)n1`, the Potency entry was “inactive”.

In the case of `CN1c2cc(O)c(N=NC(N)=O)cc2CC1S(=O)(=O)O` (centres undefined), the “activity, negative = inhibition” value was -3.66% (inactive).

Take `CC[C@H]1CN2CCc3cc(OC)c(OC)cc3[C@H]2C[C@@H]1C[C@@H]1NCCc2cc(OC)c(OC)cc21`: the Potency is 178 nM (active).

Consider `Nc1ccn([C@@H]2O[C@H](CO)[C@H](O)C2(F)F)c(=O)n1`, for which the Potency was 1780 nM (active).

Consider `O=C(O)CO.[NH2-].[NH2-].[Pt+2]`, for which the “activity, negative = inhibition” value is -1.01% (inactive).

For the compound `COC(=O)C1=C(C)NC(C)=C(C(=O)OCCN2CCN(C(c3ccccc3)c3ccccc3)CC2)C1c1cccc([N+](=O)[O-])c1` (centres undefined), the Potency is 1580 nM (active).

Consider `COc1c(N2C[C@@H]3CCCN[C@H]3C2)c(F)cc2c(=O)c(C(=O)O)cn(C3CC3)c12`, for which the “activity, negative = inhibition” value is 4.55% (inactive).

For the compound `CCC1=C[C@@H]2CN(C1)Cc1c([nH]c3ccccc13)[C@@](C(=O)OC)(c1cc3c(cc1OC)N(C)[C@@H]1[C@@](O)(C(=O)OC)[C@H](OC(C)=O)[C@]4(CC)C=CCN5CC[C@]31[C@@H]54)C2`, the Potency was 891 nM (active).

`Nc1ccc(S(=O)(=O)Nc2ncccn2)cc1`: the “activity, negative = inhibition” value is 9.68% [at 12.8 µM] (inactive).

Another test has as its system ECU. Described as above. The conditions noted are these: P. falciparum in erythrocytes, SYBR Green DNA, 72 h; series mostly up to 28.7 µM; activity, negative = inhibition: at the top concentration. The gist of the method: as §1
For `COC(=O)C[C@](O)(CCCC(C)(C)O)C(=O)O[C@@H]1C(OC)=C[C@]23CCCN2CCc2cc4c(cc2[C@H]13)OCO4`, the Potency is 17.8 nM (active).

`CC=CC1=C(C(=O)O)N2C(=O)[C@H](NC(=O)[C@H](N)c3ccc(O)cc3)[C@@H]2SC1`: the “activity, negative = inhibition” value is -10.1% (inactive).

In the case of `COc1cc(C(=O)NS(=O)(=O)c2ccccc2C)ccc1Cc1cn(C)c2ccc(NC(=O)OC3CCCC3)cc12`, the “activity, negative = inhibition” value is -6.91% (inactive).

Take `C[C@H]1C[C@@H]2[C@@H]([C@@H](O)C[C@@]3(C)[C@H]2CC[C@]3(O)C(=O)CO)[C@@]2(C)C=CC(=O)C=C12`: the “activity, negative = inhibition” value is -1.88% [at 12.8 µM] (inactive).

In the case of `O=c1[nH]c(=O)n(C2CCCO2)cc1F` (centres undefined), the “activity, negative = inhibition” value was 11.7% (inactive).

On to `CC1(C)O[C@@H]2C[C@@H]3[C@H]4C[C@@H](F)C5=CC(=O)C=C[C@]5(C)[C@@]4(F)[C@@H](O)C[C@]3(C)[C@]2(C(=O)CO)O1`, for which the “activity, negative = inhibition” value is 4.69% (inactive).

On to `Nc1ccn([C@@H]2CS[C@H](CO)O2)c(=O)n1`, for which the Potency entry is “inactive”.

For `CN1c2cc(O)c(N=NC(N)=O)cc2CC1S(=O)(=O)O` (centres undefined), the “activity, negative = inhibition” value was 17.6% (inactive).

As for `CC[C@H]1CN2CCc3cc(OC)c(OC)cc3[C@H]2C[C@@H]1C[C@@H]1NCCc2cc(OC)c(OC)cc21`, the Potency was 316 nM (active).

For `CC(C)(C)NC(=O)[C@H]1CN(Cc2cccnc2)CCN1C[C@@H](O)C[C@@H](Cc1ccccc1)C(=O)N[C@H]1c2ccccc2C[C@H]1O`, the Potency is 11200 nM (active).

Turning to `Nc1ccn([C@@H]2O[C@H](CO)[C@H](O)C2(F)F)c(=O)n1`, the Potency is 5010 nM (active).

As for `O=C(O)CO.[NH2-].[NH2-].[Pt+2]`, the “activity, negative = inhibition” value is 5.16% (inactive).

In the case of `COC(=O)C1=C(C)NC(C)=C(C(=O)OCCN2CCN(C(c3ccccc3)c3ccccc3)CC2)C1c1cccc([N+](=O)[O-])c1` (centres undefined), the Potency is 2510 nM (active).

Consider `COc1c(N2C[C@@H]3CCCN[C@H]3C2)c(F)cc2c(=O)c(C(=O)O)cn(C3CC3)c12`, for which the “activity, negative = inhibition” value was -6.94% (inactive).

As to `CCC1=C[C@@H]2CN(C1)Cc1c([nH]c3ccccc13)[C@@](C(=O)OC)(c1cc3c(cc1OC)N(C)[C@@H]1[C@@](O)(C(=O)OC)[C@H](OC(C)=O)[C@]4(CC)C=CCN5CC[C@]31[C@@H]54)C2`, the Potency is 3980 nM (active).

With `Nc1ccc(S(=O)(=O)Nc2ncccn2)cc1`, the “activity, negative = inhibition” value is 8.16% [at 12.8 µM] (inactive).

The next test concerns FAB9. Described as above. The conditions noted are these: P. falciparum in erythrocytes, SYBR Green DNA, 72 h; series mostly up to 28.7 µM; activity, negative = inhibition: at the top concentration. The gist of the method: as §1
For `COC(=O)C[C@](O)(CCCC(C)(C)O)C(=O)O[C@@H]1C(OC)=C[C@]23CCCN2CCc2cc4c(cc2[C@H]13)OCO4`, the Potency was 56.2 nM (active).

With `CC=CC1=C(C(=O)O)N2C(=O)[C@H](NC(=O)[C@H](N)c3ccc(O)cc3)[C@@H]2SC1`, the “activity, negative = inhibition” value was -10.9% (inactive).

As to `COc1cc(C(=O)NS(=O)(=O)c2ccccc2C)ccc1Cc1cn(C)c2ccc(NC(=O)OC3CCCC3)cc12`, the “activity, negative = inhibition” value was 4.45% (inactive).

With `C[C@H]1C[C@@H]2[C@@H]([C@@H](O)C[C@@]3(C)[C@H]2CC[C@]3(O)C(=O)CO)[C@@]2(C)C=CC(=O)C=C12`, the “activity, negative = inhibition” value is 0.286% [at 12.8 µM] (inactive).

Consider `O=c1[nH]c(=O)n(C2CCCO2)cc1F` (centres undefined), for which the “activity, negative = inhibition” value is 15.6% (inactive).

For `CC1(C)O[C@@H]2C[C@@H]3[C@H]4C[C@@H](F)C5=CC(=O)C=C[C@]5(C)[C@@]4(F)[C@@H](O)C[C@]3(C)[C@]2(C(=O)CO)O1`, the “activity, negative = inhibition” value is 15.7% (inactive).

On to `Nc1ccn([C@@H]2CS[C@H](CO)O2)c(=O)n1`, for which the Potency result was “inactive”.

As for `CN1c2cc(O)c(N=NC(N)=O)cc2CC1S(=O)(=O)O` (centres undefined), the “activity, negative = inhibition” value was -2.03% (inactive).

Consider `CC[C@H]1CN2CCc3cc(OC)c(OC)cc3[C@H]2C[C@@H]1C[C@@H]1NCCc2cc(OC)c(OC)cc21`, for which the Potency is 141 nM (active).

As for `Nc1ccn([C@@H]2O[C@H](CO)[C@H](O)C2(F)F)c(=O)n1`, the Potency is 1410 nM (active).

Turning to `O=C(O)CO.[NH2-].[NH2-].[Pt+2]`, the “activity, negative = inhibition” value is 1.06% (inactive).

For `COC(=O)C1=C(C)NC(C)=C(C(=O)OCCN2CCN(C(c3ccccc3)c3ccccc3)CC2)C1c1cccc([N+](=O)[O-])c1` (centres undefined), the Potency was 7080 nM (active).

Take `COc1c(N2C[C@@H]3CCCN[C@H]3C2)c(F)cc2c(=O)c(C(=O)O)cn(C3CC3)c12`: the “activity, negative = inhibition” value is -18.3% (inactive).

For `Nc1ccc(S(=O)(=O)Nc2ncccn2)cc1`, the “activity, negative = inhibition” value is 6.42% [at 12.8 µM] (inactive).
